Assay results: PubChem BioAssay AID504660 (National Center for Advancing Translational Sciences (NCATS), 2011)
“And” between values parts separate entries of the source, which are not always exact repeats. Identical values can stand only once. In all, about 360,000 compounds went through this assay and about 3,700 (1%) were called active. Only a selection was taken, and actives are over-represented in it overall. Unmarked numbers belong to inactive results. Rule as the data show it: active = activation above about 30%; inactive = the rest.

Target: D(1A) dopamine receptor (Homo sapiens) (UniProt P21728)
Sequence (P21728 whole entry, looked up): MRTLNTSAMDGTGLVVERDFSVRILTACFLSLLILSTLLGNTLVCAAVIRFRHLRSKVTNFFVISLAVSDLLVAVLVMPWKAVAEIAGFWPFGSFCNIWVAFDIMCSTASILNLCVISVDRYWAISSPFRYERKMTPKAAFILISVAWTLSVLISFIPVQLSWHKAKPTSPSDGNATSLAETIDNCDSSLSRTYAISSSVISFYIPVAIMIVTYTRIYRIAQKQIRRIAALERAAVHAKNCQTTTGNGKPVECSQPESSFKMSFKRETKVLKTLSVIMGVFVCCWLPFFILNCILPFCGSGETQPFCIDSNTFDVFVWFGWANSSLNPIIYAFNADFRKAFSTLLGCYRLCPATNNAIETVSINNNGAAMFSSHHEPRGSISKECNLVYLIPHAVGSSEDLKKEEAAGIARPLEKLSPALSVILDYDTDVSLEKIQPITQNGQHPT
Assay: Allosteric Agonists of the Human D1 Dopamine Receptor: qHTS; also: 0% is about no effect
Details: HEK293 T-REx D1 cells, calcium flux, agonist mode; at 2 µM; stronger effect = higher value
Outline: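 Inducible HEK293 T-REx D1 cells, force-coupled to calcium signalling, were plated at 4000 cells/well with tetracycline and held overnight at 30 C. After no-wash calcium dye loading, compound-evoked calcium rise over 180 s flagged agonists.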

Question: How did the activation turn out when Cc1ccc2nc(N3CCN(c4cccc(Cl)c4)CC3)c3nnnn3c2c1 was run?
Answer: Its activation is 0.249%.

Question: Fc1ccccc1CCNc1nnnn1-c1ccccc1 was tested. Which activation did it give?
Answer: The activation was 5.56%.

Question: How did the activation turn out when COC(=O)c1ccccc1NC(=O)c1ccc(C#N)cc1 was run?
Answer: The activation was 1.68%.

Question: With CC(C)/C=N/NC(=O)c1cc(Br)ccc1O as the molecule, how does the activation read?
Answer: Its activation is 32.1% (active).

Question: With CCc1ccccc1NC(=O)c1cc(-c2ccc3c(c2)OCO3)on1 as the molecule, how does the activation read?
Answer: The activation was 1.41% and 1.39%.

Question: With COCCn1cnc2c1c(=O)n(CC(=O)NN)c(=O)n2Cc1ccccc1 as the molecule, how does the activation read?
Answer: The activation was 1.04%.

Question: For O=C(NCCc1c[nH]c2ccccc12)C1CCN(Cc2ccc(Br)cc2)CC1, which activation is on record?
Answer: The activation was 35.5% (active).

Question: With COc1ccc(NC(=O)Nc2cccc(-c3noc(C)n3)c2)cc1 as the molecule, how does the activation read?
Answer: The activation was -0.581%.

Question: For c1ccc(C[C@H]2CNCCN2CCC23CC4CC(CC(C4)C2)C3)cc1, which activation is on record?
Answer: Its activation is 39.5% (active).

Question: Cc1ccc(S(=O)(=O)NC(N)=NCCC[C@@H](NC(=O)CNC(=O)c2ccccc2)C(=O)Nc2cc(C(F)(F)F)ccc2Cl)cc1 was tested. Which activation did it give?
Answer: Its activation is 4.3%.

Question: CCCCCOC(=O)c1ccc(N2C(=O)C3C4C=CC(C4)C3C2=O)cc1 (stereo unspecified) was tested. Which activation did it give?
Answer: The activation was 19.5%.

Question: O=C(N/N=C/C=C/c1ccco1)c1cccs1 was tested. Which activation did it give?
Answer: The activation was 2.91%.

Question: For COc1cc(/C=C(\C#N)c2nc3c(s2)CC(C)CC3)ccc1O (stereo unspecified), which activation is on record?
Answer: Its activation is 35.8% (active).

Question: For COC(=O)c1ccc(Sc2ccc(F)cc2)c(N)c1, which activation is on record?
Answer: Its activation is 2.52%.

Question: With O=C(CNC(=O)c1ccccc1F)c1ccc(Br)cc1 as the molecule, how does the activation read?
Answer: The activation was -0.969%.

Question: Which activation does the source give for Cc1cc2c(s1)c1cnn(Cc3c(F)cccc3Cl)c(=O)c1n2C here?
Answer: Its activation is 0.794%.

Question: Which activation does the source give for CC(NC(=O)Cn1cc(C(F)(F)F)cc(Cl)c1=O)c1ccccc1 (stereo unspecified) here?
Answer: Its activation is -0.532%.

Question: C=CCSc1nsc(NC(=O)Nc2cccc(C(C)=O)c2)n1 was tested. Which activation did it give?
Answer: The activation was 34.2% (active).

Question: For S=C(Nc1ccc(Br)cc1)NC1CCN(Cc2ccccc2)CC1, which activation is on record?
Answer: Its activation is 39.5% (active).

Question: For Cc1ccc(NC(=O)CCCNC(=O)c2ccc(Cl)cc2)cc1S(=O)(=O)N1CCOCC1, which activation is on record?
Answer: The activation was 0.321%.

Question: With CCCCCn1c(=O)[nH]c2cc(C(=O)Nc3cc(C)cc(C)c3)ccc2c1=O as the molecule, how does the activation read?
Answer: Its activation is 0.484%.

Question: With COc1ccc(CCn2cc3c(c2-c2ccc(Br)cc2)c(=O)n(C)c(=O)n3C)cc1OC as the molecule, how does the activation read?
Answer: The activation was 0.633%.

Question: Which activation does the source give for CN(C)CCCNC(=S)N1CCN(c2nc(-c3ccccc3)cs2)CC1 here?
Answer: Its activation is 32.3% (active).

Question: CCN(CC(=O)Nc1ccc2c(c1)OCO2)S(=O)(=O)c1ccccc1 was tested. Which activation did it give?
Answer: Its activation is 2.93%.

Question: Cc1ccc(NC(=O)CN2C(=O)C(c3ccc(F)cc3)=NC23CCCCCC3)c(C)c1 was tested. Which activation did it give?
Answer: The activation was 7.18%.

Question: How did the activation turn out when Cc1cccc(C(=O)Nc2ccc(-c3nc4ncccc4o3)cc2C)c1 was run?
Answer: The activation was 0.768%.

Question: How did the activation turn out when COc1ccc(NC(=O)CCN2CCN(CCO)CC2)cc1 was run?
Answer: The activation was 1.35%.

Question: With CCOC(=O)c1cc2ccccc2n1CC(=O)c1ccccc1 as the molecule, how does the activation read?
Answer: The activation was 6.36%.

Question: How did the activation turn out when COCCN(Cc1ccccc1)C(=O)Cc1ccc(S(=O)(=O)N2CCOCC2)s1 was run?
Answer: The activation was 134% (active).

Question: Which activation does the source give for Cc1ccc(C2(C)NC(=O)N(CC(=O)Nc3ccccc3C(=O)N3CCCCC3)C2=O)cc1 (stereo unspecified) here?
Answer: Its activation is 10.7%.

Question: COc1cccc(CNCc2c(C(=O)O)n(Cc3ccc(C)cc3)c3cc(C)ccc23)c1OC was tested. Which activation did it give?
Answer: Its activation is 0.928%.

Question: Cc1c(Nc2cc(N3CCCC(C)C3)c3nonc3c2[N+](=O)[O-])c(=O)n(-c2ccccc2)n1C (stereo unspecified) was tested. Which activation did it give?
Answer: Its activation is -0.0536%.

Question: How did the activation turn out when O=C(Nc1nccs1)C1CCCN1S(=O)(=O)c1cccc2cccnc12 (stereo unspecified) was run?
Answer: Its activation is 0.517%.

Question: COC(=O)c1cc(S(=O)(=O)NCC2CCN(Cc3ccc(Cl)cc3)CC2)cn1C was tested. Which activation did it give?
Answer: The activation was 35.7% (active).

Question: For Cc1cccc(Nc2cc(C)nc(-n3nc(C)cc3C)n2)c1, which activation is on record?
Answer: The activation was -1.13%.

Question: Cc1cc(C)c2nc3nc(C)cc(C)c3c(N)c2c1 was tested. Which activation did it give?
Answer: Its activation is 31% (active).

Question: How did the activation turn out when O=C(Nc1cccc(-c2nc3ccccc3o2)c1)c1cccc(Br)c1 was run?
Answer: Its activation is 11.1%.

Question: Which activation does the source give for O=S(=O)(c1ccc(Cl)cc1)c1nnn2c1nc(NC1CCCC1)c1sccc12 here?
Answer: Its activation is -0.225%.

Question: For CCc1ccc(NC(=O)CCCc2nnc3n(CCCOC)c(=O)c4sccc4n23)cc1, which activation is on record?
Answer: The activation was 2.87%.

Question: Which activation does the source give for CCc1cccc(NC(=O)CN(c2ccc(C)c(C)c2)S(=O)(=O)c2ccsc2C(=O)OC)c1 here?
Answer: Its activation is 3.48%.

Question: How did the activation turn out when CCOC(=O)CC1COCCN1C(=O)c1cc(COc2ccc(F)c(F)c2)on1 (stereo unspecified) was run?
Answer: The activation was 43.4% (active).

Question: With CC1CCCN(Cc2c(O)ccc3c(=O)c(Oc4ccc(C(C)(C)C)cc4)c(C(F)(F)F)oc23)C1 (stereo unspecified) as the molecule, how does the activation read?
Answer: Its activation is -1.8%.

Question: For CCOC(=O)C1CCN(C(=O)C2CCN(S(=O)(=O)c3c(C)noc3C)CC2)CC1, which activation is on record?
Answer: Its activation is -2.99%.

Question: For C=CCOc1cccc(C2C(C(=O)c3ccc(C)o3)=C(O)C(=O)N2c2nnc(C)s2)c1 (stereo unspecified), which activation is on record?
Answer: The activation was 29.7%.

Question: CC(=O)c1c(Nc2ccccc2)sc(C(=O)c2ccccc2)c1C was tested. Which activation did it give?
Answer: Its activation is 5.07%.

Question: How did the activation turn out when Cc1ccc(S(=O)(=O)NCCNC(C)c2ccc(Br)cc2)cc1 (stereo unspecified) was run?
Answer: The activation was 6.77%.

Question: With O=C(NCCCN1CCN(c2ccc(F)cc2)CC1)Nc1ccc([N+](=O)[O-])cc1 as the molecule, how does the activation read?
Answer: Its activation is 32.8% (active).

Question: How did the activation turn out when CCN(CC)c1ccc(NC(=O)CN2CCN(CC(=O)Nc3ccc(Cl)cc3)CC2)cc1 was run?
Answer: Its activation is 2.48%.

Question: COc1cc(OC)c(OC)cc1/C=C/c1nc2cc3ccccc3cc2c(=O)n1-c1ccc(F)c(Cl)c1 was tested. Which activation did it give?
Answer: Its activation is 0.411%.

Question: For CCCn1c(=O)c(-c2ccccc2)c(O)c2ccccc21, which activation is on record?
Answer: The activation was 0.534%.

Question: How did the activation turn out when Cc1cc2c(s1)c1cnn(Cc3cc(F)c(Cl)cc3Cl)c(=O)c1n2C was run?
Answer: The activation was -0.162%.

Question: Which activation does the source give for CCOc1ccccc1CNC(=O)C1CCCN(S(=O)(=O)c2ccc3c(ccn3C)c2)C1 (stereo unspecified) here?
Answer: The activation was 4.08%.

Question: Which activation does the source give for CCOc1ccc(S(=O)(=O)Nc2ccc3oc4c(c3c2)CC(C)CC4)cc1 (stereo unspecified) here?
Answer: The activation was 8.18%.

Question: CCOc1ccc(NC(=O)c2cn(C3CCCCC3)c(=O)c3c2c2ccccc2n3C)cc1 was tested. Which activation did it give?
Answer: The activation was 2.25%.

Question: O=C(NCc1ccc2c(c1)CCN2C(=O)c1ccccc1)c1ccccc1 was tested. Which activation did it give?
Answer: Its activation is 2.65%.

Question: CCCCOC(=O)/C(C#N)=C/c1ccc(-c2cccc(C(F)(F)F)c2)o1 was tested. Which activation did it give?
Answer: Its activation is 6.87%.

Question: With CCCOc1ccc(-c2cccc(NS(=O)(=O)c3ccccc3)c2)nn1 as the molecule, how does the activation read?
Answer: Its activation is -0.134%.

Question: COc1ccc(-c2nn3c(-c4ccc(OC)cc4)nnc3c3ccccc23)cc1 was tested. Which activation did it give?
Answer: Its activation is -0.437%.

Question: How did the activation turn out when CC(=O)c1ccc(NC(=O)c2nc(-c3ccc(C)cc3)n3c2CCCCC3)cc1 was run?
Answer: Its activation is 2.3%.

Question: With O=C(NCCc1c[nH]c2ccccc12)c1cc2ccccc2oc1=O as the molecule, how does the activation read?
Answer: Its activation is 4.67%.

Question: How did the activation turn out when Cc1cccc2sc(N(CCCN(C)C)C(=O)CCS(=O)(=O)c3ccccc3)nc12 was run?
Answer: Its activation is 44.5% (active).
